The values below come from the supplement of paper PMC13380429.

For test [1], the system named is Vero E6 infected with SARS-CoV-2. Put plainly: morphology score (similarity to uninfected cells); higher = more like uninfected cells. The conditions noted are these: 24 h.
The test system is the same in test [2]. Put plainly: SARS-CoV-2 infection rate relative to infected DMSO; higher = more infection, active = 60 or less. As to conditions: 24 h.

On to `Cc1oc2ccccc2c1CNC(=O)NCc1cccs1` (10 µM), for which, in test [1], the morphology score worked out at 0.0505. In test [2], the SARS-CoV-2 infection rate was 100% (inactive).
The matching figures for `CN(C)CCN(C)CCc1ccc(Cl)c(Cl)c1` (10 µM): 0.208 and 82.5% (inactive).
The matching figures for `CC(C)(N)c1cc(C(=O)N[C@@H]2CCc3ccc(Oc4ccnc5c4CCC(=O)N5)cc3C2)cc(C(F)(F)F)c1` (0.833333 µM): 0.227 and 99% (inactive).
For `C[C@H](Cc1ccc(OCC(=O)O)cc1)NC[C@H](O)c1cccc(Cl)c1` (10 µM), in that order: -0.0663 and 107% (inactive).
As for `S=C(NC1CCCCC1)N1CCC(c2cnc[nH]2)CC1` [thioperamide] (10 µM), the morphology score in test [1] was found to be 0.083. Besides, in test [2], the SARS-CoV-2 infection rate was 96.5% (inactive).
The matching figures for `CN/C(=N\c1ccc(C2=NNC(=O)CC2C)cc1)NC#N` (stereo not drawn) [siguazodan] (10 µM): 0.0721 and 109% (inactive).
The matching figures for `CN1[C@H]2C[C@H](OC(=O)[C@H](CO)c3ccccc3)C[C@@H]1[C@@H](O)C2` [anisodamine] (10 µM): -0.00951 and 116% (inactive).
For `OCc1cc(C(O)CNCCCCCCOCCCCc2ccccc2)ccc1O` (stereo not drawn) [salmeterol] (10 µM), in that order: 0.465 and 54.5% (active).
The molecule `CCN(CC)C(=S)S` [ditiocarb-sodium-trihydrate] (10 µM) came in with a morphology score in test [1] of 0.761. Besides, in test [2], the SARS-CoV-2 infection rate is 11% (active).
For `Nc1nc(Cl)nc2c1ncn2[C@@H]1O[C@H](CO)[C@@H](O)[C@H]1O` [2-chloroadenosine] (10 µM), in that order: -0.0246 and 105% (inactive).
Take `Nc1nnc(Sc2ncc([N+](=O)[O-])s2)s1` (0.833333 µM): the morphology score in test [1] is 0.248. In test [2], the SARS-CoV-2 infection rate is 90.5% (inactive).
The molecule `CC(C)CC(NC(=O)OCC1c2ccccc2-c2ccccc21)C(=O)O` (stereo in doubt) (10 µM) displayed a morphology score in test [1] of 0.145. The SARS-CoV-2 infection rate in test [2] was 96% (inactive).
As for `CN(C)CCN1C(=O)c2cccc3cc(N)cc(c23)C1=O` [amonafide] (0.833333 µM), the morphology score in test [1] was found to be 0.15. The SARS-CoV-2 infection rate in test [2] was 102% (inactive).
Turning to `C/C(=N\NC(=O)[C@@H]1C(=O)NC[C@H]1c1ccccc1)c1cccc(Br)c1` (10 µM), the morphology score in test [1] is -0.162. Further, in test [2], the SARS-CoV-2 infection rate is 112% (inactive).
Consider `Cc1c(N)nc([C@H](CC(N)=O)NC[C@H](N)C(N)=O)nc1C(=O)N[C@H](C(=O)N[C@H](C)[C@@H](O)[C@H](C)C(=O)N[C@H](C(=O)NCCc1nc(-c2nc(C(=O)NCCC[S+](C)C)cs2)cs1)[C@@H](C)O)[C@@H](OC1OC(CO)C(O)C(O)C1OC1OC(CO)C(O)C(OC(N)=O)C1O)c1cnc[nH]1` (stereo partly drawn) [bleomycin] (10 µM), for which, in test [1], the morphology score was 0.0285. For the same molecule, in test [2], the SARS-CoV-2 infection rate is 100% (inactive).
The molecule `Cn1c(NC[C@@H](N)Cc2ccccc2)nc(-c2ccncc2)c(-c2ccc3ccccc3c2)c1=O` (10 µM) returned a morphology score in test [1] of 0.653. In addition, in test [2], the SARS-CoV-2 infection rate was 35% (active).
For `C[C@@H](CN1CCC(Cc2ccccc2)CC1)[C@@H](O)c1ccc(O)cc1` (10 µM), in that order: 0.157 and 98.5% (inactive).
For `O=C(Nc1cccc(C(F)(F)F)c1)Nc1cc(S(=O)(=O)NC2CC2)ccc1-c1ccsc1` (10 µM), in that order: 0.196 and 102% (inactive).
For `CC(C)NC(=O)c1ccc(C#Cc2ccncc2)cn1` (10 µM), in that order: 0.0135 and 102% (inactive).
